6 compounds from PubChem BioAssay (NCATS) can be followed below.

For assay [1], the target named is Estrogen receptor (Homo sapiens) (UniProt P03372). Description: qHTS assay for small molecule antagonists of estrogen receptor alpha signaling (AID 588513; active = well fitted curve in the direction sought with a large enough effect in the signal ratio, with a control signal flat, not every such curve was filed as active; the % refers to the signal ratio; note: % is set by controls: 0 for no effect and ±100 for the full control effect). An outline of the steps:
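ER-alpha-UAS-bla GripTite HEK 293 cells in 2% charcoal/dextran-treated FBS medium; compounds titrated (1:2, duplicate), then stimulated with 0.5 nM 17-beta-estradiol for 18 h at 37C. CCF4 beta-lactamase fluorescence; Hill-fit IC50 and efficacy.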
On the technique in general: In qHTS, concentration-response curves come from the screen itself.

Assay [2] shares this target. Nature of the assay: qHTS assay for small molecule agonists of estrogen receptor alpha signaling (AID 588514).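 Note: 0% = vehicle only and 100% = reference agonist; nearly all actives have a fitted effect of over 70% in size.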 In outline:
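Reporter-gene assay. […] controls beta-lactamase in HEK 293 GripTite cells; after 18 hrs with compound, CCF4 substrate is added for 2 hrs and fluorescence is read.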

Assay [3] addresses Peroxisome proliferator-activated receptor delta (Homo sapiens) (UniProt Q03181). Description: qHTS assay for small molecule agonists of peroxisome proliferator-activated receptor delta signaling (AID 588534).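 Note: 0% = DMSO basal wells and 100% = positive control agonist at 10 µM.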 An outline of the steps: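 Reporter cells were plated and held 5 hrs at 37 C before compounds were added. After 18 hrs at 37 C, CCF4 dye was loaded for 2 hrs at RT and fluorescence measured.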

Assay [4] concerns the target Peroxisome proliferator-activated receptor gamma (Homo sapiens) (UniProt P37231). Description: qHTS assay for small molecule agonists of peroxisome proliferator-activated receptor gamma signaling (AID 588536; active = well fitted curve in the direction sought with a large enough effect in the signal ratio, with a control signal flat, not every such curve was filed as active; the % refers to the signal ratio;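 note: 0% = DMSO basal wells and 100% = rosiglitazone at 2 µM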). In outline:
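HEK293 UAS-bla reporter line, 1% charcoal/dextran FBS; titration, 16 h, 37 C; CCF4 loading 2 h RT; fluorescence 460/530 nm. Normalized to rosiglitazone 2 uM = 100%, DMSO = 0%.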

Assay [5] has the same target. Nature of the assay: qHTS assay for small molecule antagonists of peroxisome proliferator-activated receptor gamma signaling (AID 588537; active = well fitted inhibition curve with a large enough effect in the signal ratio, with a control signal flat, not every such curve was filed as active; the % refers to the signal ratio;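 note: reporter cells co-stimulated with 50 nM rosiglitazone agonist during compound treatment; % of control where 0% means no effect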). An outline of the steps:
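Inhibitors of agonist-stimulated UAS-bla reporter activity were sought in HEK293 cells; rosiglitazone (50 nM) defined full signal and DMSO baseline. Curves fitted to Hill model gave IC50 and efficacy.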

Assay [6] addresses Vitamin D3 receptor (Homo sapiens) (UniProt P11473). Description: qHTS assay for small molecule antagonists of vitamin D receptor signaling (AID 588541).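 Note: receptor activated by calcitriol during compound treatment; series mostly up to about 77 µM; % is set by controls: 0 for no effect and ±100 for the full control effect.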 In outline:
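Antagonist-mode beta-lactamase reporter assay: HEK293T VDR-UAS-bla cells were exposed to titrated compound alongside 1-alpha,25-dihydroxyvitamin D3 at 3 nM final for 16 h. Values were normalized to the 50 nM agonist control and DMSO basal, with IC50 and efficacy from Hill equation fits.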

Assay [7] has as its target Retinoic acid receptor RXR-alpha (Homo sapiens) (UniProt P19793). Nature of the assay: qHTS assay for small molecule agonists of retinoid X receptor alpha signaling (AID 588544).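 For activation: 0% = DMSO basal wells and 100% = reference agonist.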
Assay [8] has as its target Thyroid hormone receptor beta (Homo sapiens) (UniProt P10828). Description: qHTS assay for small molecule agonists of thyroid hormone receptor beta signaling (AID 588545). In outline:
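In this cell-based screen, titrated compounds act on HEK 293 cells held in medium with 2% charcoal/dextran FBS, NEAA and pyruvate for 18 hrs at 37 C. Responses are expressed relative to T3 (10 nM) as 100% and basal DMSO as 0%.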

The nature of assay [9]: qHTS assay for small molecule antagonists of retinoid X receptor alpha signaling (AID 588546; active = well fitted inhibition curve with a large enough effect in the signal ratio, with a control signal flat, not every such curve was filed as active; the % refers to the signal ratio;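 note: cells stimulated with 9-cis-retinoic acid as agonist; % is set by controls: 0 for no effect and ±100 for the full control effect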). The note with it: HEK293T RXRa-UAS-bla, beta-lactamase ratio, antagonist mode; measured here: W530 green channel, cytotoxicity proxy. In outline:
(§1)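 Beta-lactamase reporter inhibition, read as CCF4 fluorescence ratio (ex 405, em 460/530 nm) after 2 h at RT. HEK293T UAS-bla cells, 2500/well, were stimulated with 9-cis-RA at 500 or 100 nM final alongside test compound for 18 h at 37 C.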

Assay [10] deals with Thyroid hormone receptor beta (Homo sapiens) (UniProt P10828). Description: qHTS assay for small molecule antagonists of thyroid hormone receptor beta signaling (AID 588547; active = well fitted inhibition curve with a large enough effect in the signal ratio, with a control signal flat, not every such curve was filed as active; the % refers to the signal ratio). Conditions: TR-UAS-bla HEK293, beta-lactamase ratio, antagonist mode, 18 h. In outline: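 Inhibition of T3-driven (0.4nM final) beta-lactamase reporter activity was measured over 0.59 nM to 92 uM compound after 18 h at 37 C. The cells were GripTite HEK293 TR-UAS-bla in charcoal/dextran-stripped serum, with CCF4 ratio read-out and IC50 from Hill fits.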
Sequence of Thyroid hormone receptor beta (Homo sapiens) (P10828 whole entry, looked up): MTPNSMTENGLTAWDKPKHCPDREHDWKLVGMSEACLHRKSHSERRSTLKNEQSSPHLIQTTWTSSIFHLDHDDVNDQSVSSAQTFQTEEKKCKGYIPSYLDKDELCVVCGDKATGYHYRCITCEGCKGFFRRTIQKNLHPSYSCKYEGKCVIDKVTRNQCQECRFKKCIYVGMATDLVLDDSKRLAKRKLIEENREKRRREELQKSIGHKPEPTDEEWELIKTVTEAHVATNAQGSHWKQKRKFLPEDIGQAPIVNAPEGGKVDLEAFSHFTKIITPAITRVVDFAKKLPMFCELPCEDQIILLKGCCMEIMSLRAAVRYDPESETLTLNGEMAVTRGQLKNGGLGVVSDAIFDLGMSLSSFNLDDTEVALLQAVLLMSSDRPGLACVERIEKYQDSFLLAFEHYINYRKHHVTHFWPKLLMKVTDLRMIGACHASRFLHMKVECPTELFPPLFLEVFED

A short description of assay [11]: qHTS assay for small molecule activators of the p53 signaling pathway (AID 651743; active = well fitted activation curve with a large enough effect in the signal ratio, not every such curve was filed as active; the % refers to the signal ratio; note: series mostly up to about 92 µM; % of control where 0% means no effect). The note with it: HCT-116 p53RE-bla, beta-lactamase FRET ratio, 16 h; activation: stronger effect = higher value. In outline: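 Screen for p53 pathway agonists uses stably transfected p53RE-bla HCT-116 cells, 4,000 per well, treated 16 h at 37 C with compounds in DMSO.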
A short description of assay [12]: qHTS assay for environmental chemicals that activate the Aryl hydrocarbon Receptor (AhR) signaling pathway (AID 651777; active = well fitted curve in the direction sought with a large enough effect; an effect the other way counts as inactive or inconclusive; note: % of control where 0% means no effect; nearly all actives have a fitted effect of over 15% in size). The note with it: 1A2-DRE human hepatoma cells, luciferase, 24 h; activation: stronger effect = higher value. An outline of the steps:
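Stable CYP1A2 promoter/DRE-luciferase human hepatoma line treated 24 hr; One-Glo luminescence, 30 min RT.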

Assay [13] concerns the target Peroxisome proliferator-activated receptor alpha (Homo sapiens) (UniProt Q07869). Nature of the assay: qHTS assay for small molecule agonists of the peroxisome proliferator-activated receptor alpha (PPARalpha) signaling pathway (AID 651778; active = well fitted curve in the direction sought with a large enough effect; an effect the other way counts as inactive or inconclusive; note: % of control where 0% means no effect). Conditions: PathHunter PPARalpha complementation, chemiluminescence, 6 h; max response: stronger effect = higher value. In outline:
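Chemiluminescence from complemented enzyme reported PPARalpha activation in cells after 6 hr of compound treatment at 37 C. The detection reagent was incubated for 60 min at room temperature, and compounds were scored as agonists.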

The nature of assay [14]: qHTS assay for small molecule agonists of the antioxidant response element (ARE) signaling pathway measured by Nrf2-dependant transcriptional activity (AID 720636; active = well fitted curve in the direction sought with a large enough effect in the repeat runs; an effect the other way counts as inactive or inconclusive;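 note: HepG2 cells with an ARE-driven luciferase reporter; % of control where 0% means no effect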). An outline of the steps: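 Reporter gene assay, HepG2 ARE-luc: 16 hr compound, 37 C, 5% CO2; read-out luciferase luminescence.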
Assay [15] in a line: qHTS assay for small molecule agonists of the antioxidant response element (ARE) signaling pathway measured by Nrf2-dependant transcriptional activity - cell viability counter screen (AID 720653; active = well fitted curve in the direction sought with a large enough effect in the repeat runs; an effect the other way counts as inactive or inconclusive; note: % is set by controls: 0 for no effect and ±100 for the full control effect). Conditions: ARE-bla HepG2 viability, CellTiter-Glo ATP luminescence, 16 h; max response: stronger effect = lower value. In outline:
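Cytotoxicity counter screen: intracellular ATP quantified by CellTiter-Glo luminescence in the same ARE-bla HepG2 plates, after 16 h compound exposure and a 2 h beta-lactamase substrate step.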

Assay [16] is described as follows: qHTS assay for cell viability of HEK293 cells (AID 743288; active = well fitted curve in the direction sought with a large enough effect; an effect the other way counts as inactive or inconclusive; note: % is set by controls: 0 for no effect and ±100 for the full control effect; nearly all actives have a fitted effect of over 50% in size). Conditions: ATP luminescence (CellTiter-Glo), 18 h; max response: stronger effect = lower value. In outline:
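Parental HEK293 cells, 2,000 per well, preincubated at least 5 h at 37 C, then exposed to compounds in DMSO for 18 h at 37 C. Viability by CellTiter-Glo ATP luminescence after 30 min at room temperature.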

Assay [17] can be described thus: qHTS assay for cell viability of the p53RE-bla HCT-116 cell line (AID 743292; active = well fitted curve in the direction sought with a large enough effect; an effect the other way counts as inactive or inconclusive; note: % is set by controls: 0 for no effect and ±100 for the full control effect; nearly all actives have a fitted effect of over 55% in size). An outline of the steps:
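Readout: CellTiter-Glo luminescence after 30 min RT. Treatment: compounds in DMSO, 16 h, 37 C. Cells: CellSensor p53RE-bla HCT-116, 4,000/well, preincubated 5 h.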

In assay [18] the target is Nuclear receptor subfamily 1 group I member 2 (Rattus norvegicus) (UniProt Q9R1A7). Description: qHTS assay for small molecule activators of the rat pregnane X receptor (rPXR) signaling pathway (AID 651751; call rule not given here; note: 0% is about no effect). The note with it: rPXR reporter cells, luciferase (One-Glo), 24 h.
Sequence of Nuclear receptor subfamily 1 group I member 2 (Rattus norvegicus) (Q9R1A7 whole entry, looked up): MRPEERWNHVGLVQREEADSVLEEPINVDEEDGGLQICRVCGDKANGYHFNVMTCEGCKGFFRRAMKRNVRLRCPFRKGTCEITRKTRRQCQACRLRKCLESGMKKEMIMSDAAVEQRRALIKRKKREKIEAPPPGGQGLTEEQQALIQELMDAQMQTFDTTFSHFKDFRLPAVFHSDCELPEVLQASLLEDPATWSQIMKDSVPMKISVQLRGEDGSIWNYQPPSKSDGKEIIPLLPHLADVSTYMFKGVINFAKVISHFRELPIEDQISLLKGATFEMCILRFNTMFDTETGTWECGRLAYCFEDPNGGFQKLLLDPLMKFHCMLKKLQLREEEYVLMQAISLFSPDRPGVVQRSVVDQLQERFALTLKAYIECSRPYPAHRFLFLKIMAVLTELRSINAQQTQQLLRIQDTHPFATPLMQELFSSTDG
A short description of assay [19]: qHTS assay for small molecule agonists of retinoid X receptor alpha signaling (AID 588544).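 For activation: 0% = DMSO basal wells and 100% = reference agonist.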 Conditions: HEK293T RXRa-UAS-bla, beta-lactamase reporter, 18 h; 530 nm emission.
In assay [20] the target is Retinoic acid receptor RXR-alpha (Homo sapiens) (UniProt P19793). Nature of the assay: qHTS assay for small molecule antagonists of retinoid X receptor alpha signaling (AID 588546).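 Note: cells stimulated with 9-cis-retinoic acid as agonist; % is set by controls: 0 for no effect and ±100 for the full control effect.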 Conditions: HEK293T RXRa-UAS-bla, beta-lactamase ratio, antagonist mode. In outline:
as §1

Results filed as inconclusive are left out. Calls of active or inactive are those of the source. Unless noted, calls come from the whole dose curve.

Sequence of Peroxisome proliferator-activated receptor gamma (Homo sapiens) (P37231 whole entry, looked up): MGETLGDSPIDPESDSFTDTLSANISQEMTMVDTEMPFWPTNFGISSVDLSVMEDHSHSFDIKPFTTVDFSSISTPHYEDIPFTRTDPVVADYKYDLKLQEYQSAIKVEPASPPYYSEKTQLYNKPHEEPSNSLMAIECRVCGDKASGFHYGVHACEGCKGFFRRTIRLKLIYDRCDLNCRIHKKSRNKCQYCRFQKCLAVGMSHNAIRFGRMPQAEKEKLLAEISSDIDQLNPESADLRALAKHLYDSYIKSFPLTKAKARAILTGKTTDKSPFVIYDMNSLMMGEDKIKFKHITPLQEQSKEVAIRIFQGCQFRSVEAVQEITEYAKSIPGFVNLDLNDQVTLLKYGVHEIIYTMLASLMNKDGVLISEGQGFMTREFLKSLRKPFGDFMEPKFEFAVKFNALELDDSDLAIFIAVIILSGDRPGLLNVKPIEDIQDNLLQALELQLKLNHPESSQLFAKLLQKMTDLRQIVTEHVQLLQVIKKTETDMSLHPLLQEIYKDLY
Sequence of Vitamin D3 receptor (Homo sapiens) (P11473 whole entry, looked up): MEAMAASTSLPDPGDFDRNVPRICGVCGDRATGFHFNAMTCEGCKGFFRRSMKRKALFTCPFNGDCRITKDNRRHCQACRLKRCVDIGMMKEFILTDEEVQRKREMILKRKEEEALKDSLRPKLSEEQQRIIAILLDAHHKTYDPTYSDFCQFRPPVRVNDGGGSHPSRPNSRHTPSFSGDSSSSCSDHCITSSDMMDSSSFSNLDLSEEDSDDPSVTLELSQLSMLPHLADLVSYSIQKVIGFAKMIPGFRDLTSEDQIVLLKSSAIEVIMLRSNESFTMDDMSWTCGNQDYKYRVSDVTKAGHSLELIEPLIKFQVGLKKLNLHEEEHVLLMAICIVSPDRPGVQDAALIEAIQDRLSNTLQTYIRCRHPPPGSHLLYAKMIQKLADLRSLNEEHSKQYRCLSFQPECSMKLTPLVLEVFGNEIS
Sequence of Peroxisome proliferator-activated receptor delta (Homo sapiens) (Q03181 whole entry, looked up): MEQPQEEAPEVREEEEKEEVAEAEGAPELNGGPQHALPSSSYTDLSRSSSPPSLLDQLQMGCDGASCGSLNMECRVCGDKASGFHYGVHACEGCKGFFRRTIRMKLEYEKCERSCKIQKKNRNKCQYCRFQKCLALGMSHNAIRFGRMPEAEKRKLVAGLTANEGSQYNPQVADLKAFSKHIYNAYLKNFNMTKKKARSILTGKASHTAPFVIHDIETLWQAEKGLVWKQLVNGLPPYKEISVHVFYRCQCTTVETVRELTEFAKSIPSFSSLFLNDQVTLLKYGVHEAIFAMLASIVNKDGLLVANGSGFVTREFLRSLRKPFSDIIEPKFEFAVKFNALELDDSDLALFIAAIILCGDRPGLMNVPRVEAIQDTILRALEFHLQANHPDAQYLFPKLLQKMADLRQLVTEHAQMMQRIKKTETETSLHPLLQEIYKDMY
Sequence of Retinoic acid receptor RXR-alpha (Homo sapiens) (P19793 whole entry, looked up): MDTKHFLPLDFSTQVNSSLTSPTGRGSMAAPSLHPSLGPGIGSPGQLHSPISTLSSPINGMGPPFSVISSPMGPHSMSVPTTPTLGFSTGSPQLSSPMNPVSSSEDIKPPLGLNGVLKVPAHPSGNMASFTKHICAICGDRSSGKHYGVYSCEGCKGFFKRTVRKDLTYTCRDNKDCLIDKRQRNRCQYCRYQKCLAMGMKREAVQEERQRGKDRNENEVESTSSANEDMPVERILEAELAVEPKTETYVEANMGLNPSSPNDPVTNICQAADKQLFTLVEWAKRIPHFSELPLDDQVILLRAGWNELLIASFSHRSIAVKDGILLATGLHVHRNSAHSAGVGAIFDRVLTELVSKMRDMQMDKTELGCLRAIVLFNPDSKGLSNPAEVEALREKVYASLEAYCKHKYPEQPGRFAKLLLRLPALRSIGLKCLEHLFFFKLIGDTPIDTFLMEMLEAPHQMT
Sequence of Estrogen receptor (Homo sapiens) (P03372 whole entry, looked up): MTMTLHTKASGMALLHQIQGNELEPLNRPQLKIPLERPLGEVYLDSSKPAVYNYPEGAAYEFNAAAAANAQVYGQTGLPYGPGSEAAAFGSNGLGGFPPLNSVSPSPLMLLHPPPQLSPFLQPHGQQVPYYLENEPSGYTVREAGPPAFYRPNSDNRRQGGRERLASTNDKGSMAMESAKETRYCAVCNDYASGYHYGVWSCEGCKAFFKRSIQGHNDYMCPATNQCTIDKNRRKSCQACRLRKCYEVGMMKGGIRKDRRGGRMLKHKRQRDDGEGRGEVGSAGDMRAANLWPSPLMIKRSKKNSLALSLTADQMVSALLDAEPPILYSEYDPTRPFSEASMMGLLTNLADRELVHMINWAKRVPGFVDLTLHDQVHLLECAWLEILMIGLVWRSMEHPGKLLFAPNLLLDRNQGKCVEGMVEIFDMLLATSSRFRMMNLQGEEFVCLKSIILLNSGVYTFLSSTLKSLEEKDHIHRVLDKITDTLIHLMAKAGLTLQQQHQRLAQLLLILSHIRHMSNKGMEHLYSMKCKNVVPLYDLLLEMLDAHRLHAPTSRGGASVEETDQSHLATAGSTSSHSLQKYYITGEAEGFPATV
Sequence of Peroxisome proliferator-activated receptor alpha (Homo sapiens) (Q07869 whole entry, looked up): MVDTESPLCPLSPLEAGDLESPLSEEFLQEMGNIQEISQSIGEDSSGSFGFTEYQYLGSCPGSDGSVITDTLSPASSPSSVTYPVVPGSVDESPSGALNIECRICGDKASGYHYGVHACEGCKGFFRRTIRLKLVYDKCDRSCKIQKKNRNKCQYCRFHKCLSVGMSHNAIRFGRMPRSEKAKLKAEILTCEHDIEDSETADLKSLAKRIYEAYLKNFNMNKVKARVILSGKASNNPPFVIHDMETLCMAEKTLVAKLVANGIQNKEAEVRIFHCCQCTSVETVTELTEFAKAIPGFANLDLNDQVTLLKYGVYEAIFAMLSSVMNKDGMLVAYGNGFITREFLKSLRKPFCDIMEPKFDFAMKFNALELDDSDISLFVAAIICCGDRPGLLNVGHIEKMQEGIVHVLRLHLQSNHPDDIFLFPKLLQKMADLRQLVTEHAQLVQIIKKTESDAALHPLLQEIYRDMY

With `CCCCC(CC)CO[N+](=O)[O-]` (configuration not stated), the Potency result in assay [1], in assay [2], in assay [4], in [5], in assay [6] and in assay [7] was “inactive” throughout. Moreover, the Potency result in assay [8], in [14] and in assay [17] was “inactive” each time. The result in assay [3] was inactive. Moreover, the max response was -8.14% in assay [9]; -0.348% (inactive) in [13]; -12.3% (inactive) in [15]; 3.43% (inactive) in assay [16]; 1.62% (inactive) in assay [18]. Further, the activity change % (negative = inhibition) in assay [10] is -3.31% (inactive). The figures for the activation in assay [11] and in assay [12] were -4.18% (inactive) and 2.43% (inactive), respectively.
Regarding `COc1cc(Cl)c(OC)cc1Cl`, the Potency entry in assay [1], in assay [2], in [4], in [5], in assay [6] and in assay [7] was “inactive” each time. Moreover, the Potency entry in assay [8], in assay [14] and in assay [17] was “inactive” each time. Further, the activity change % (negative = inhibition) in assay [10] is 4.96% (inactive). In addition, the activation in assay [11] is -1% (inactive); in assay [12], -2.48% (inactive). For the same compound, the max response is -0.244% (inactive) in assay [13], -1.62% (inactive) in assay [15] and 1.36% (inactive) in assay [18].
Consider `CC(Oc1ccc(Cl)cc1Cl)C(=O)O` (configuration not stated), for which the Potency result in assay [1], in assay [5], in assay [6], in assay [7], in [8] and in assay [14] was “inactive” each time. The Potency result in assay [17] was “inactive”. The max response in [19] was 11.7%; in assay [9], 2.43%; in [13] it was 0.174% (inactive); in [15], 8.84% (inactive); in [18], -2.29% (inactive). Further, the activation in [11] is 0.243% (inactive); in assay [12] it was -1.09% (inactive).
For the compound `CCOP(=S)(OCC)Oc1ccc(S(C)=O)cc1` (configuration not stated), the Potency result in assay [1], in [2], in assay [4], in [5], in assay [6] and in [7] was “inactive” throughout. For the same compound, the Potency entry in assay [8], in assay [14] and in assay [17] was “inactive” throughout. Further, the compound was classed as inactive in assay [3]. Further, the max response in assay [19] was -0.202%; in assay [9] it was -3.81%; in [20] it was -34.4% (inactive); in assay [13], -1.54% (inactive); in [15] it was 6.57% (inactive); in [16] it was -11.8% (inactive). For the same compound, the max response in assay [18] is 7.38% (inactive). Moreover, the activity change % (negative = inhibition) in [10] was -4.14% (inactive). In addition, the activation in assay [12] is 14.8% (inactive).
Turning to `CCc1ccc(C(=O)NN(C(=O)c2cc(C)cc(C)c2)C(C)(C)C)cc1`, the Potency result in assay [1], in [2], in assay [4], in assay [7], in assay [8] and in assay [14] was “inactive” throughout. Moreover, in assay [17], the Potency entry is “inactive”. Besides, the call in [3] was inactive. Moreover, the max response in [19] was 1.33%; in assay [13] it was -0.946% (inactive); in [15] it was -4.5% (inactive); in [16], -11.8% (inactive). In addition, the activity change % (negative = inhibition) in assay [10] is 18% (inactive). In addition, the results for the activation in [11] and in assay [12] were 3.11% (inactive) and 1.38% (inactive), respectively.
Take `CCOP(=S)(NC(C)C)Oc1ccccc1C(=O)OC(C)C` (configuration not stated): the Potency entry in [1], in [4], in [5], in assay [6], in assay [8] and in assay [14] was “inactive” each time. Also, in assay [17], the Potency result was “inactive”. In assay [3], the compound was classed as inactive. Besides, the max response was -9.07% in assay [9]; -31.4% (inactive) in assay [20]; -0.429% (inactive) in assay [13]; -14.9% (inactive) in assay [15]; -18.9% (inactive) in assay [16]. The activity change % (negative = inhibition) in [10] is 1.38% (inactive). The activation in assay [11] was 2.9% (inactive); in assay [12], 4.48% (inactive).
